From PubChem
Compounds with a hit are over-represented: about 9.7% of the library has one in this group of screens.
M1 agonist: activates the M1 muscarinic receptor; CHO-M1 cells, Fluo-4 calcium fluorescence, agonist mode; hits give high values; B-score at 10 µM; 64,000 tested, 3% active;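 active = fluorescence rise, raw or as B-score row- and column-corrected plate score, outside the 99.7% band of its plate's samples, either direction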
A340 absorber: absorbance at 340 nm; compound absorbance at 340 nm, fold over control; fold change at 10 µM; 65,000 tested, under 10 active; AID 708;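 active = at 10 µM dose, initial 340 nm absorbance at least 2 fold that of control wells; inactive = change under 2 fold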;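 note: initial absorbance extrapolated from kinetic A340 decline of NADH oxidation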
BAP1 inh: human BAP1 deubiquitinase inhibition; Q92560; recombinant BAP1, Ub-AMC hydrolysis fluorescence kinetic; hits give low values; calls only at 20 µM; 72,000 tested, 0.48% active;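 active = activity remaining at or below 50% of control, provided the compound also passes the data quality filters; inactive = the rest, including low values that fail the filters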
WNV NS2B-NS3 inh: blocks West Nile virus NS2B-NS3 protease activity | P06935 | WNV NS2B-NS3 protease, fluorogenic substrate Ex360/Em465; hits give low values | z-score (no concentration beside the values) | 65,000 tested, 0.18% active | AID 577; in the data active = z-score below about -3
Fluor 339 460: intrinsic fluorescence of library compounds, ex339/em460 – biochemical, MLSMR library, data from DPM-DC assay, artefact control, profiling panel | fluorescence fold increase at 10 µM | AID 709 | compound autofluorescence, ex339/em460 nm, NADH buffer; hits give high values; 1 = no-compound wells, NADH background | 65,000 tested, 5.5% active;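 active = at 10 µM, mean starting fluorescence two-fold or more over control wells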;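 note: signal is the first read of a kinetic run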
M1 antag: M1 muscarinic receptor (rat) antagonism | CHO-M1 cells, Fluo-4 calcium, ACh EC80 antagonist mode; hits give low values | B-score at 10 µM | 64,000 tested, 3.4% active;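 active = calcium fluorescence response, raw or row-and-column corrected B-score, differing from the plate sample mean either way at a set confidence level, mostly lower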
Target sequence (P08482 whole entry, looked up): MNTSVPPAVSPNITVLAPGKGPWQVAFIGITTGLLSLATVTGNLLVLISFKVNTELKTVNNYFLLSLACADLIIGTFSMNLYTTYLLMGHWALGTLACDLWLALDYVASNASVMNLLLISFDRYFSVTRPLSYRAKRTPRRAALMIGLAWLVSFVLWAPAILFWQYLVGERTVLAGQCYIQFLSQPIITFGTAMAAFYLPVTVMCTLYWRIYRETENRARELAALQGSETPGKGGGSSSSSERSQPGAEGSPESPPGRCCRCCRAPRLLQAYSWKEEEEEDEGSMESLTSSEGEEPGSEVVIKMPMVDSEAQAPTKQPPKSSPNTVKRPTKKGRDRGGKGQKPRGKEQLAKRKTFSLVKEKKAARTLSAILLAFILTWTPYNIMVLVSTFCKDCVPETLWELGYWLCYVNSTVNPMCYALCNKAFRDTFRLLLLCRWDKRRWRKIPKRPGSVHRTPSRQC
M1 antag confirm: M1 muscarinic receptor (rat) antagonism, confirmed | calcium response (max-min fluorescence) at 10 µM | 1,700 tested, 43% active | shares compounds with M1 antag | AID 677 | CHO-M1 cells, Fluo-4 calcium, ACh EC80 antagonism; hits give low values;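 active = calcium response below the same-plate mean of wells given acetylcholine alone at its 80%-effect dose, minus 3 SD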
mGluR4 antag: acts on human mGluR4 in M1 antagonist selectivity test; AID 678; CHO-mGluR4 calcium flux, Fluo-4 fluorescence, glutamate EC80; hits give low values; 1,700 tested, 0.9% active; shares compounds with M1 antag; fluorescence response (max-min) at 10 µM;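 active = fluorescence response below the plate's average for near-maximal glutamate wells, less 3 SD of those wells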;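 note: raw unnormalized fluorescence span taken in the window right after glutamate addition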
Hits are given with their value; – = inactive; · = no result shown.

SMILES	M1 agonist	A340 absorber	BAP1 inh	WNV NS2B-NS3 inh	Fluor 339 460	M1 antag	M1 antag confirm	mGluR4 antag
CCN(CC)CCCNC(=O)c1cc(-c2ccc(Cl)c(Cl)c2)on1	–	–	–	–	–	-3	474	–
CCOC(=O)c1c(-c2ccccc2)csc1NC(=O)CSc1nc2ccccc2o1	·	·	–	·	·	·	·	·
COc1ccc(CC(=O)N2CCN(c3ccccn3)CC2)cc1	–	–	–	–	–	–	·	·
COc1ccc2[nH]c(=O)c(CN(C(=O)c3ccccn3)c3ccccc3)cc2c1	–	–	·	–	3.36	–	·	·
COc1cc(C(=O)Nc2ccc(-c3nc4ccccc4[nH]3)cc2)cc(OC)c1OC	·	·	–	·	·	·	·	·
COc1ccccc1C(=O)Nc1cccc2c1C(=O)c1ccccc1C2=O	·	·	–	·	·	·	·	·
COc1ccc(C(=O)Nc2cc3ccccc3oc2=O)cc1OC	·	·	–	·	·	·	·	·
CCOC(=O)C1CCN(CC(O)COc2ccc(C(=O)CC)cc2)CC1 (stereo not given)	–	–	–	–	–	-3.31	–	–
CCN1C(=O)c2ccccc2S(=O)c2ccc(C(=O)N3CCN(C(=O)c4ccco4)CC3)cc21 (stereo not given)	–	–	–	–	–	-1.34	–	–
C=CCOn1c(=O)c(-c2ccc(OC)cc2)[n+]([O-])c2ccccc21	–	–	–	–	–	–	·	·
COc1cccc(C(=O)Nc2c(C)ccc3nsnc23)c1	·	·	–	·	·	·	·	·
COC(=O)c1ccc(OCCN2C3=NCCN3c3ccccc32)cc1	–	–	–	–	–	-9.04	440	–
C=C(C)Cn1c(SCC(=C)Br)nc2sc3c(c2c1=O)CC(C)(C)OC3	·	·	–	·	·	·	·	·
CCc1ccccc1OCCCCN1CCCC1	–	–	–	–	–	-4.3	–	–
CCn1c(N)nc2ccccc21	–	–	–	–	–	-2.53	–	–
COc1ccc(-c2noc(-c3cc(C)cc(C)c3)n2)cc1OC	–	–	–	–	–	-3.05	468	–
O=C(NCc1ccc(F)cc1)c1cc(-c2ccco2)on1	–	–	–	–	–	-3.9	–	–
O=C(OCC1CCCN2CCCCC12)c1ccc2c(c1)OCO2 (stereo not given)	–	–	–	–	–	-4.8	–	–
O=C1CC(c2ccco2)Cc2nc(N3CCN(Cc4ccc5c(c4)OCO5)CC3)ncc21 (stereo not given)	–	–	–	–	–	-1.88	509	–
Nc1ncnc2nc(SCCN3CCCCC3)[nH]c12	–	–	–	–	–	-2.78	–	–
O=C(O)c1nc2ccccc2nc1C(=O)O	–	–	–	–	–	–	·	·
Cc1ccc(C(C)C)c(OCC(=O)Nc2ccccc2N2CCN(C)CC2)c1	–	–	–	–	–	–	·	·
Cn1c(C(=O)N2CCc3ccccc32)cc2c(=O)n3ccccc3nc21	–	–	–	–	–	–	·	·
CC1(CC(=O)O)C(=O)N=C2C=CC=CN21 (stereo not given)	–	–	–	–	2.1	–	·	·
CC(=O)c1c(C)nc2ccccc2c1N	–	–	·	–	–	–	·	·
SMILES	M1 agonist	A340 absorber	BAP1 inh	WNV NS2B-NS3 inh	Fluor 339 460	M1 antag	M1 antag confirm	mGluR4 antag
CCn1c(CNc2ccc(F)cc2)nnc1SCCN1CCCCC1	–	–	–	–	–	-3.3	570	–
COc1ccc(NC(=O)c2cccc([N+](=O)[O-])c2)c([N+](=O)[O-])c1	·	·	–	·	·	·	·	·
Cc1cc2ncc(C(=O)Nc3ccccc3)c(C)n2n1	–	–	–	–	–	–	·	·
Cc1c(C(=O)NCCc2ccccc2)oc2ccc(S(=O)(=O)N3CCC4(CC3)OCCO4)cc12	–	–	·	·	–	–	·	·
CCn1c(CNc2ccccc2Cl)nnc1SCCN1CCCCC1	–	–	–	–	–	-4.4	271	–
CCOC(=O)c1ccc(N2C(=O)c3ccccc3C2=O)cc1	·	·	–	·	·	·	·	·
Cc1ccc(NC(=O)c2c(-c3c(F)cccc3Cl)noc2C)cc1F	–	–	–	–	–	-14	–	–
CCC(C)N(C)Cc1cccc(C2(O)CCN(S(=O)(=O)c3ccc(F)cc3)CC2)c1 (stereo not given)	–	–	–	–	–	-2.11	468	–
O=C(Nc1ncc(S(=O)(=O)c2ccc([N+](=O)[O-])cc2)s1)c1ccco1	·	·	–	·	·	·	·	·
COc1ccc(-c2noc(CCC(=O)Nc3ccc(C)c(C)c3)n2)cc1	–	–	–	–	–	-3.2	–	–
Cc1cc(C)cc(OCC(=O)Nc2ccc(N3CCCC3)cc2)c1	–	–	–	–	–	-7.6	155	–
O=C(Nc1ccc(F)cc1)N1CCN(c2nc3ccccc3s2)CC1	–	–	–	–	–	–	·	·
CC1Sc2sc(=S)sc2SC(C)C1=O (stereo not given)	·	·	–	·	·	·	·	·
CCOC(=O)N1CCN(C(=O)c2ccc3c(c2)sc2nc(-c4ccccc4)cn23)CC1	–	–	–	–	–	-2.9	397	–
Cc1ccc(OCCCC(=O)Nc2ccc(N3CCOCC3)cc2)c(C)c1	–	–	–	–	–	-2.3	–	–
COc1cc(NC(=O)COc2ccccc2C(C)(C)C)c(OC)cc1Cl	·	·	–	·	·	·	·	·
CCC(=O)Nc1nc2ccccc2n1Cc1ccc(C)cc1	–	–	–	–	–	–	·	·
COc1ccc(-c2noc(CCC(=O)NCC3CCN(Cc4cccc(C)c4)CC3)n2)cc1	–	–	–	–	–	-3.59	399	–
CC(C)C[C@H](NC(=O)OC(C)(C)C)c1nnc(SCC(=O)Nc2ccc(Br)cc2)o1	–	–	–	–	–	-3.1	–	–
Cc1ccc(OCC(=O)Nc2ccc(N3CCCC3)cc2)cc1C	–	–	–	–	–	-3.6	–	–
COC(=O)c1sc(-c2ccccc2)cc1NC(=O)c1ccc(S(=O)(=O)N2CC3(C)CC2CC(C)(C)C3)cc1 (stereo not given)	·	·	–	·	·	·	·	·
COCCN(CCOC)C(=O)c1sc2nc(-c3ccccc3)cn2c1C	–	–	–	–	–	–	·	·
Cc1nc(-c2ccccc2)cc(=O)[nH]1	–	–	–	–	–	–	·	·
